A short description of assay [1]: P-glycoprotein substrates identified in KB-8-5-11 adenocarcinoma cell line, qHTS therapeutic library screen (AID 1346987). Note: nearly all actives have a fitted effect of over 65% in size. Note: potency is the fitted concentration of half-maximal effect. The essentials:
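Compounds are pinned in dose-response onto KB-8-5-11 cells (500 cells/well, colchicine-free medium) and left 72 h at 37 degree C. CellTiter-Glo luminescence then yields AC50 values.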

Assay [2] has as its target Calcium and integrin-binding protein 1 (Homo sapiens) (UniProt Q99828). The assay is described as follows: Primary qHTS for Identification of Calcium Integrin Binding Protein 1 (CIB1) Competitor (AID 1508620).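 Note: GST tagged CIB1 binding a fluorescein labelled alphaIIb integrin peptide tracer; top concentration of the series differs between compounds; % is set by controls: 0 for no effect and ±100 for the full control effect.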 The essentials:
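Fluorescence polarization competition: CIB1-GST (1 uM final) preincubated with compound 15 min at room temperature, then FITC-labeled alphaIIb peptide (100 nM final) added for another 15 min. Polarization read at Ex 480/Em 540.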
For orientation: Quantitative high-throughput screening tests each substance at several concentrations.

A short description of assay [3]: Primary qHTS for inhibitors of nuclear receptor binding SET domain protein 2 (NSD2) in an isogenic RCH-ACV NSD2 p.E1099K mutant (9B) (AID 1645876). Note: nearly all actives have a fitted effect of over 70% in size. Note: potency is the fitted concentration of half-maximal effect.
Assay [4] concerns the target Phospholipid hydroperoxide glutathione peroxidase GPX4 (Homo sapiens) (UniProt P36969). The assay is described as follows: Primary qHTS Assay for Inhibitors of Recombinant Selenoprotein Glutathione Peroxidase 4 (GPX4) (AID 1845192). Note: nearly all actives have a fitted effect of over 65% in size. In a few lines:
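qHTS, GR-coupled: GPX4 200 nM + cpd 30 min RT → GSH 1 mM, NADPH 0.5 mM, GR 100 nM → CHP 0.5 mM start; fluor 340/450 at t0 and t15 min; no-enzyme wells as control.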

Assay [5] has as its target Luciferin 4-monooxygenase (Photinus pyralis) (UniProt P08659). The assay is described as follows: Primary firefly luciferase (FLuc) qHTS assay for identification of artifact compounds. (AID 1845220). Note: nearly all actives have a fitted effect of over 60% in size. Particulars: outcome: dose series up to 54.1 µM unless noted. In a few lines:
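qHTS, 15 min compound preincubation with substrate (10 uM luciferin, 10 uM ATP) at RT, then 10 nM FLuc; 5 min; luminescence; % inhibition vs no-enzyme/DMSO controls, 4-parameter Hill fit.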

The subject of assay [6] is Nanoluciferase (engineered Oplophorus gracilirostris luciferase). Nature of the assay: Primary Nanoluciferase (NLuc) qHTS assay for identification of artifact compounds. (AID 1845222). The essentials: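 Luminescence read-out of secreted NLuc in S16 cell conditioned medium (1:55); compounds tested with 15 min RT preincubation, then Nano-Glo substrate 1:100, 5 min. % inhibition vs no-enzyme and DMSO controls, 4-parameter Hill fit.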

Assay [7] deals with CRL-7250. Nature of the assay: Cytotoxic Profiling of Annotated Libraries Using Quantitative High-Throughput Screening (AID 1296008). For max response: % is set by controls: 0 for no effect and ±100 for the full control effect. Note: nearly all actives have a fitted effect of over 60% in size. Note: potency is the fitted concentration of half-maximal effect. The following applies: Five cell lines viability, CellTiter-Glo ATP luminescence, 48-72 h; max response: stronger effect = lower value. In a few lines: (§1)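 Compounds were pin-transferred onto cells and incubated 48 or 72 hr at 37 degree Celsius, 95% humidity. CellTiter-Glo was added, plates sat 10 min at room temperature, then ATP-coupled luminescence was imaged as the viability read-out.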
In general terms: Cellular ATP, detected with luciferase, serves as a proxy for viable cell number.

Assay [8] has as its system HEK293. Described as above. The following applies: Five cell lines viability, CellTiter-Glo ATP luminescence, 48-72 h; max response: stronger effect = lower value. In a few lines:
as §1

In assay [9] the test system is HaCat. The description is as above. Particulars: Five cell lines viability, CellTiter-Glo ATP luminescence, 48-72 h; max response: stronger effect = lower value. In a few lines: as §1
Assay [10] concerns NIH3T3. The description is as above. The following applies: Five cell lines viability, CellTiter-Glo ATP luminescence, 48-72 h; max response: stronger effect = lower value. The essentials:
as §1

In assay [11] the test system is C33A. Nature of the assay: Primary qHTS to identify gynecologic anti-cancer compounds using libraries of approved drugs and bioactive compounds (AID 1345084). Note: nearly all actives have a fitted effect of over 55% in size. Note: potency is the fitted concentration of half-maximal effect. Particulars: Gynecologic cancer cell panel viability, ATPlite luminescence, 48 h; series mostly up to 57.5 µM. In a few lines: (§2)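 48 h compound exposure at 37 C, 5% CO2; five-point qHTS. ATPlite luminescence readout of cell ATP.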

In assay [12] the test system is CAOV3. The assay is described as above. The following applies: Gynecologic cancer cell panel viability, ATPlite luminescence, 48 h; series mostly up to 57.5 µM. The essentials:
as §2

For assay [13], the system named is CASKI. The assay is described as above. The following applies: Gynecologic cancer cell panel viability, ATPlite luminescence, 48 h; series mostly up to 57.5 µM. The essentials: as §2
Assay [14] concerns Es-2. The description is as above. The following applies: Gynecologic cancer cell panel viability, ATPlite luminescence, 48 h; series mostly up to 57.5 µM. In a few lines:
as §2

Assay [15] relates to Hek293T. The assay is described as above. The following applies: Gynecologic cancer cell panel viability, ATPlite luminescence, 48 h, control line for the selectivity index; series mostly up to 57.5 µM. In a few lines: as §2
For assay [16], the system named is OV90. Described as above. Particulars: Gynecologic cancer cell panel viability, ATPlite luminescence, 48 h; series mostly up to 57.5 µM. In a few lines: as §2
The subject of assay [17] is PA-1. The assay is described as above. Particulars: Gynecologic cancer cell panel viability, ATPlite luminescence, 48 h; series mostly up to 57.5 µM. The essentials: as §2
Assay [18] deals with Tov-21-G. The description is as above. The following applies: Gynecologic cancer cell panel viability, ATPlite luminescence, 48 h; series mostly up to 57.5 µM. The essentials: as §2
In assay [19] the test system is Tov112D. Described as above. Particulars: Gynecologic cancer cell panel viability, ATPlite luminescence, 48 h; series mostly up to 57.5 µM. The essentials: as §2
Assay [20] concerns JEG-3. Described as above. The following applies: Gynecologic cancer cell panel viability, ATPlite luminescence, 48 h; series mostly up to 57.5 µM. The essentials:
as §2

The source of these data is PubChem BioAssay (NCATS).

Values without a mark were called inactive. Records with an inconclusive call do not appear. Calls of active or inactive are those of the source. Calls come from the whole dose curve; as a rule, active = well fitted curve in the direction sought with a large enough effect; inconclusive = small, poorly fitted or top-dose-only effect, or another doubt; inactive = no such curve, though single readings can be large; an effect the other way counts as inactive or inconclusive.

Calcium and integrin-binding protein 1 (Homo sapiens), sequence (Q99828 whole entry, looked up): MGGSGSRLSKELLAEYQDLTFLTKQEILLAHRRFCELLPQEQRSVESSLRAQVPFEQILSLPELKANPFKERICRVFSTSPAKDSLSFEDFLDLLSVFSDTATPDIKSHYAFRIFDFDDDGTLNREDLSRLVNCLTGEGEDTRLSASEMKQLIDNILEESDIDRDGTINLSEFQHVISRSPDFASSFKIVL
Phospholipid hydroperoxide glutathione peroxidase GPX4 (Homo sapiens), sequence (P36969 whole entry, looked up): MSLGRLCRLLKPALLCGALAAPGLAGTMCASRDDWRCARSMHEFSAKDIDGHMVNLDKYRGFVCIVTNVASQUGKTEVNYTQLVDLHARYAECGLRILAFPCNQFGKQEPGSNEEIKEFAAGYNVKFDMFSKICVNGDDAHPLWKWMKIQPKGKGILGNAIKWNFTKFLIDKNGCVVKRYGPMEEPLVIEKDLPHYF

As to `CO[C@H]1[C@@H](O)[C@@H](C)O[C@@H](O[C@@H]2C=C3C(OC(C)=O)CC4(O)C(CC[C@]5(C)[C@@H](C6=CC(=O)OC6)CC[C@]45O)[C@@]3(C)CC2)[C@@H]1O` (stereo partly drawn), the Potency in [1] was 193 nM (active); in assay [3], 48.3 nM (active); in assay [7], 137 nM (active); in [8], 86.2 nM (active); in assay [9], 2430 nM (active); in assay [11] it was 178 nM (active). For the same compound, the Potency in assay [12] was 501 nM (active); in [13] it was 2820 nM (active); in assay [14], 447 nM (active); in [15], 251 nM (active); in [16], 2510 nM (active); in assay [17], 316 nM (active). Also, the Potency in assay [18] was 282 nM (active); in assay [19] it was 100 nM (active). The Potency entry in [2], in assay [4] and in [6] was “inactive” throughout. Moreover, the outcome in assay [5] was “inactive [at 25.7 µM]”. Further, the max response in assay [10] was -11.7%.

`C/C=C1/CN2CC[C@]34C(=Nc5ccc(OC)cc53)C2C[C@@H]1C4(CO)C(=O)OC` (stereo partly drawn): the Potency entry in assay [1], in assay [2], in [3], in assay [6], in assay [11] and in assay [12] was “inactive” throughout. The Potency entry in [13], in assay [14], in assay [15], in assay [20], in assay [16] and in [17] was “inactive” each time. The Potency entry in assay [18] and in [19] was “inactive” in each case. The compound was classed as inactive in [5] and in assay [9]. Moreover, the max response was 0.729% in assay [7], 4.62% in assay [8] and 4.25% in assay [10].

For the compound `CCC(C)/C=C(C)/C=C/C1=CC2=C(Cl)C(=O)C(C)(OC(C)=O)C(=O)C2=CO1` (stereo not drawn), the Potency result in [1], in [2], in assay [3], in assay [4], in assay [11] and in assay [12] was “inactive” each time. Also, the Potency entry in assay [13], in [14], in assay [15], in assay [20], in [16] and in assay [17] was “inactive” throughout. The Potency result in [18] and in assay [19] was “inactive” each time. Also, the result in [5] was inactive. The max response in assay [7] was -20%; in assay [8] it was -69.1%; in assay [9] it was -66.3%; in [10], -56.4%.

`COc1ccc2c3c4n(c2c1)[C@@H](C=C(C)C)OOC(C)(C)C[C@@H]4N1C(=O)[C@@H]2CCCN2C(=O)[C@]1(O)[C@H]3OCC=C(C)C`: the Potency result in assay [2], in assay [3], in assay [4], in assay [6], in assay [11] and in [12] was “inactive” throughout. The Potency entry in [13], in assay [14], in assay [15], in [20], in assay [16] and in assay [17] was “inactive” in each case. Also, the Potency entry in assay [18] and in assay [19] was “inactive” each time. The compound was classed as inactive in assay [5] and in assay [7]. The max response in assay [8] was -3.84%; in assay [9], -11%; in [10], 0.42%.

For `CC(=O)N1N=C(c2ccc(N)cc2)c2cc3c(cc2C[C@H]1C)OCO3`, the Potency entry in assay [1], in [2], in [6], in assay [11], in assay [12] and in assay [13] was “inactive” each time. Besides, the Potency entry in assay [14], in [15], in assay [20], in [16], in [17] and in [18] was “inactive” each time. In assay [19], the Potency entry is “inactive”. The outcome in assay [5] was inactive. For the same compound, the max response in assay [7] was -0.992%; in assay [8], -4.81%; in [9], -4.11%; in [10], -2.08%.

Consider `C=CCN1CCC2(C)c3cc(O)ccc3C[C@H]1[C@H]2C`, for which the Potency result in assay [1], in assay [3], in [4], in assay [6], in assay [11] and in assay [12] was “inactive” throughout. Further, the Potency result in assay [13], in [14], in assay [15], in assay [20], in assay [16] and in assay [17] was “inactive” throughout. The Potency entry in assay [18] and in assay [19] was “inactive” each time. In addition, the compound was called inactive in assay [5]. Besides, the max response in assay [7] was -1.35%; in assay [8], -5.37%; in assay [9] it was -10.4%; in assay [10] it was 1.43%.
